From PubChem BioAssay (NCI)
The panel holds about 79,000 compounds, 15% with a hit somewhere; the sample as a whole holds those more often. Values without a mark were called inactive. The source made the active and inactive calls. Cut-off read from the data, not from the text of the source: active = growth inhibition above about 70%; inactive = the rest.

Assays:
[1] = NCI Yeast Anticancer Drug Screen. Data for the rad50 strain (AID 155);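 note: 0% = growth of vehicle-only cultures of the same strain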; conditions: S. cerevisiae rad50 strain growth inhibition, hits give high values
Summary of the method: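 Growth of the mutant yeast was measured after compound exposure and referenced to vehicle-treated cultures.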

[2] = NCI Yeast Anticancer Drug Screen. Data for the mec2-1 strain (AID 157); conditions: S. cerevisiae mec2-1 strain, hits give high values
Summary of the method: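 mec2-1 yeast strain, carrying an alteration in DNA damage repair or cell cycle control, was exposed to compounds; growth inhibition was measured relative to vehicle-treated controls.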

[3] = NCI Yeast Anticancer Drug Screen. Data for the sgs1 mgt1 strain (AID 161);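 note: 0% = growth of cultures given vehicle only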; conditions: S. cerevisiae sgs1 mgt1 strain, hits give high values
Summary of the method: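 This yeast growth screen uses a strain with defined DNA-repair lesions; compound-treated growth is compared with vehicle-treated growth.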

[4] = NCI Yeast Anticancer Drug Screen. Data for the cln2 rad14 strain (AID 165);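 note: 0% = growth equal to vehicle treated cultures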; conditions: S. cerevisiae cln2 rad14 strain, hits give high values
Summary of the method: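 Yeast carrying cln2 and rad14 alterations (cell cycle control and DNA damage repair) were exposed to compounds. Growth inhibition was measured against vehicle-treated controls.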

[5] = NCI Yeast Anticancer Drug Screen. Data for the bub3 strain (AID 167); conditions: S. cerevisiae bub3 mutant strain, hits give high values
Summary of the method: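 Whole-cell yeast assay. The mutant strain was incubated with compounds, and growth inhibition was determined by comparison with vehicle-treated cells.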

[6] = NCI Yeast Anticancer Drug Screen. Data for the mlh1 rad18 strain (AID 175); conditions: S. cerevisiae mlh1 rad18 strain growth inhibition, hits give high values
Summary of the method: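 Growth inhibition of the yeast strain was measured after compound exposure and expressed relative to vehicle-treated controls. The strain carries defined defects in DNA damage repair.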

[7] = at 5.0 µM (retest, dose inferred, filed as 0.5)
[8] = at 50.0 µM (retest, dose inferred, filed as 5.0)

COc1ccc(OC)c(/C=C/c2ccnc3ccccc23)c1
growth inhibition [1, 7]: -3%
growth inhibition [1, 8]: 98% (active)
growth inhibition ([1]; at 50.0 µM): 96.3% (active)
growth inhibition [2, 7]: -1%
growth inhibition [2, 8]: 97% (active)
growth inhibition ([2]; at 50.0 µM): 95.3% (active)
growth inhibition [3, 7]: -2%
growth inhibition [3, 8]: 98% (active)
growth inhibition ([3]; at 50.0 µM): 97.2% (active)
growth inhibition [4, 7]: -4%
growth inhibition [4, 8]: 97% (active)
growth inhibition ([4]; at 50.0 µM): 94.3% (active)
growth inhibition [5, 7]: -1%
growth inhibition [5, 8]: 97% (active)
growth inhibition ([5]; at 50.0 µM): 95% (active)
growth inhibition [6, 7]: -2%
growth inhibition [6, 8]: 97% (active)
growth inhibition ([6]; at 50.0 µM): 95.6% (active)

O=C(c1ccc(Br)cc1)C1OC12C(=O)Nc1ccccc12 (stereo not given)
growth inhibition [1, 7]: 46%
growth inhibition [1, 8]: 99% (active)
growth inhibition ([1]; at 50.0 µM): 99.7% (active)
growth inhibition [2, 7]: 99% (active)
growth inhibition [2, 8]: 99% (active)
growth inhibition ([2]; at 50.0 µM): 99.7% (active)
growth inhibition [3, 7]: 84% (active)
growth inhibition [3, 8]: 100% (active)
growth inhibition ([3]; at 50.0 µM): 99.7% (active)
growth inhibition [4, 7]: 49%
growth inhibition [4, 8]: 99% (active)
growth inhibition ([4]; at 50.0 µM): 99.1% (active)
growth inhibition [5, 7]: 99% (active)
growth inhibition [5, 8]: 99% (active)
growth inhibition ([5]; at 50.0 µM): 99.6% (active)
growth inhibition [6, 7]: 99% (active)
growth inhibition [6, 8]: 99% (active)
growth inhibition ([6]; at 50.0 µM): 99.5% (active)

Cc1cc(O)c(C(=O)/C=C/c2ccnc3ccccc23)c(=O)o1
growth inhibition [1, 7]: -7%
growth inhibition [1, 8]: 5%
growth inhibition ([1]; at 50.0 µM): -9.7%
growth inhibition [2, 7]: -17%
growth inhibition [2, 8]: -1%
growth inhibition ([2]; at 50.0 µM): -6.65%
growth inhibition [3, 7]: 6%
growth inhibition [3, 8]: 20%
growth inhibition ([3]; at 50.0 µM): -2%
growth inhibition [4, 7]: 11%
growth inhibition [4, 8]: 8%
growth inhibition ([4]; at 50.0 µM): -13.4%
growth inhibition [5, 7]: 22%
growth inhibition [5, 8]: 8%
growth inhibition ([5]; at 50.0 µM): -4.8%
growth inhibition [6, 7]: 15%
growth inhibition [6, 8]: 8%
growth inhibition ([6]; at 50.0 µM): -23.2%

ClCc1c(-c2ccccc2)oc(-c2ccccc2)c1CCl
growth inhibition [1, 7]: 0%
growth inhibition [1, 8]: 49%
growth inhibition ([1]; at 50.0 µM): 32.6%
growth inhibition [2, 7]: 1%
growth inhibition [2, 8]: 64%
growth inhibition ([2]; at 50.0 µM): 34%
growth inhibition [3, 7]: 6%
growth inhibition [3, 8]: 72% (active)
growth inhibition ([3]; at 50.0 µM): 68.8%
growth inhibition [4, 7]: 1%
growth inhibition [4, 8]: 38%
growth inhibition ([4]; at 50.0 µM): 21.9%
growth inhibition [5, 7]: 1%
growth inhibition [5, 8]: 40%
growth inhibition ([5]; at 50.0 µM): 8.25%
growth inhibition [6, 7]: 1%
growth inhibition [6, 8]: 86% (active)
growth inhibition ([6]; at 50.0 µM): 73.4% (active)

Cc1cc(NCCCCCCCCCC[n+]2c(C)cc(N)c3ccccc32)c2ccccc2n1
growth inhibition [1, 7]: 71% (active)
growth inhibition [1, 8]: 99% (active)
growth inhibition ([1]; at 50.0 µM): 89.8% (active)
growth inhibition [2, 7]: 94% (active)
growth inhibition [2, 8]: 99% (active)
growth inhibition ([2]; at 50.0 µM): 92.2% (active)
growth inhibition [3, 7]: 97% (active)
growth inhibition [3, 8]: 99% (active)
growth inhibition ([3]; at 50.0 µM): 91.5% (active)
growth inhibition [4, 7]: 95% (active)
growth inhibition [4, 8]: 99% (active)
growth inhibition ([4]; at 50.0 µM): 90% (active)
growth inhibition [5, 7]: 96% (active)
growth inhibition [5, 8]: 99% (active)
growth inhibition ([5]; at 50.0 µM): 90.9% (active)
growth inhibition [6, 7]: 95% (active)
growth inhibition [6, 8]: 99% (active)
growth inhibition ([6]; at 50.0 µM): 90.6% (active)

Cc1cc2nc(CC(=O)c3ccc4ccccc4c3)c(=O)[nH]c2cc1C
growth inhibition [1, 7]: -43%
growth inhibition [1, 8]: -24%
growth inhibition ([1]; at 50.0 µM): 94.7% (active)
growth inhibition [2, 7]: -3%
growth inhibition [2, 8]: 9%
growth inhibition ([2]; at 50.0 µM): 81.4% (active)
growth inhibition [3, 7]: -5%
growth inhibition [3, 8]: -21%
growth inhibition ([3]; at 50.0 µM): 88.3% (active)
growth inhibition [4, 7]: -17%
growth inhibition [4, 8]: -33%
growth inhibition ([4]; at 50.0 µM): 80.9% (active)
growth inhibition [5, 7]: 13%
growth inhibition [5, 8]: -19%
growth inhibition ([5]; at 50.0 µM): 89% (active)
growth inhibition [6, 7]: -16%
growth inhibition [6, 8]: -28%
growth inhibition ([6]; at 50.0 µM): 96.7% (active)

O=C(CN(Cc1ccccc1)Cc1ccccc1)N1CCc2c([nH]c3ccccc23)C1c1cccnc1 (stereo not given)
growth inhibition [1, 7]: 29%
growth inhibition [1, 8]: 29%
growth inhibition ([1]; at 50.0 µM): 86.8% (active)
growth inhibition [2, 7]: 27%
growth inhibition [2, 8]: 27%
growth inhibition ([2]; at 50.0 µM): 86.5% (active)
growth inhibition [3, 7]: 8%
growth inhibition [3, 8]: 8%
growth inhibition ([3]; at 50.0 µM): 84.1% (active)
growth inhibition [4, 7]: 19%
growth inhibition [4, 8]: 19%
growth inhibition ([4]; at 50.0 µM): 88.3% (active)
growth inhibition [5, 7]: 11%
growth inhibition [5, 8]: 11%
growth inhibition ([5]; at 50.0 µM): 87.5% (active)
growth inhibition [6, 7]: 32%
growth inhibition [6, 8]: 32%
growth inhibition ([6]; at 50.0 µM): 85% (active)

C1=C(c2ccccc2)CCc2c1ccc1ccccc21
growth inhibition [1, 7]: 5%
growth inhibition [1, 8]: -8%
growth inhibition ([1]; at 50.0 µM): -3.45%
growth inhibition [2, 7]: -6%
growth inhibition [2, 8]: 3%
growth inhibition ([2]; at 50.0 µM): -10.8%
growth inhibition [3, 7]: 1%
growth inhibition [3, 8]: 16%
growth inhibition ([3]; at 50.0 µM): 0%
growth inhibition [4, 7]: -9%
growth inhibition [4, 8]: -10%
growth inhibition ([4]; at 50.0 µM): 4.35%
growth inhibition [5, 7]: 7%
growth inhibition [5, 8]: 10%
growth inhibition ([5]; at 50.0 µM): 16%
growth inhibition [6, 7]: -1%
growth inhibition [6, 8]: 21%
growth inhibition ([6]; at 50.0 µM): 5.7%

O=C1C(=O)c2ccccc2C(O)=C1Sc1ccccc1
growth inhibition [1, 7]: 23%
growth inhibition [1, 8]: 92% (active)
growth inhibition ([1]; at 50.0 µM): 95.2% (active)
growth inhibition [2, 7]: 20%
growth inhibition [2, 8]: 89% (active)
growth inhibition ([2]; at 50.0 µM): 92.4% (active)
growth inhibition [3, 7]: 44%
growth inhibition [3, 8]: 95% (active)
growth inhibition ([3]; at 50.0 µM): 95% (active)
growth inhibition [4, 7]: 41%
growth inhibition [4, 8]: 88% (active)
growth inhibition ([4]; at 50.0 µM): 79.3% (active)
growth inhibition [5, 7]: 15%
growth inhibition [5, 8]: 94% (active)
growth inhibition ([5]; at 50.0 µM): 93.7% (active)
growth inhibition [6, 7]: 34%
growth inhibition [6, 8]: 93% (active)
growth inhibition ([6]; at 50.0 µM): 95.5% (active)

CN(Cc1cc(Cl)cc(Cl)c1O)Cc1c(O)ccc2ccccc12
growth inhibition [1, 7]: 31%
growth inhibition [1, 8]: 100% (active)
growth inhibition ([1]; at 50.0 µM): 98.5% (active)
growth inhibition [2, 7]: 14%
growth inhibition [2, 8]: 100% (active)
growth inhibition ([2]; at 50.0 µM): 98.3% (active)
growth inhibition [3, 7]: 10%
growth inhibition [3, 8]: 99% (active)
growth inhibition ([3]; at 50.0 µM): 98.7% (active)
growth inhibition [4, 7]: -34%
growth inhibition [4, 8]: 99% (active)
growth inhibition ([4]; at 50.0 µM): 98.1% (active)
growth inhibition [5, 7]: -11%
growth inhibition [5, 8]: 100% (active)
growth inhibition ([5]; at 50.0 µM): 98.6% (active)
growth inhibition [6, 7]: 12%
growth inhibition [6, 8]: 99% (active)
growth inhibition ([6]; at 50.0 µM): 98.5% (active)
